Here are results for 16 molecules from PubChem BioAssay (NCATS).

Each structure is given as a SMILES string. Records with an inconclusive call do not appear. Activity calls are given as the source filed them. The call rests on the fitted dose curve.
On the % scale 0 is the no-effect control and ±100 the full control effect.

A short description of the test: Primary qHTS for Huh7 cytotoxicity: counterscreen for inhibitors of MERS-S pseudotyped particle cell entry (AID 1479147). The conditions noted are these: cell viability read-out; series mostly up to 57.1 µM; activity change, negative = cytotoxicity: at the top concentration. (In general: qHTS replaces the single test concentration by a dilution series.)
Regarding `CC(=O)[C@H]1CC[C@H]2[C@@H]3CCC4=CC(=O)CC[C@]4(C)[C@H]3CC[C@]12C`, the “activity change, negative = cytotoxicity” value was -10.4% (inactive).

On to `O=C1CCCC(=O)C1C(=O)c1ccc(C(F)(F)F)cc1[N+](=O)[O-]`, for which the result was inactive.

Turning to `Cc1ccc(NC(=O)C2(c3ccc4c(c3)OC(F)(F)O4)CC2)nc1-c1cccc(C(=O)O)c1`, the result was inactive.

In the case of `O=C1c2c(O)cccc2[C@@H]([C@@H]2O[C@H](CO)[C@@H](O)[C@H](O)[C@H]2O)c2cc(CO)cc(O)c21`, the outcome was inactive.

`N[C@@H](CC(=O)N1CCn2c(nnc2C(F)(F)F)C1)Cc1cc(F)c(F)cc1F`: the result was inactive.

`CCCNS(=O)(=O)Nc1ncnc(OCCOc2ncc(Br)cn2)c1-c1ccc(Br)cc1`: the outcome was inactive.

With `Cc1ccccc1O`, the “activity change, negative = cytotoxicity” value was 2.63% [at 114 µM] (inactive).

Take `COc1ccc(-n2nc(C(N)=O)c3c2C(=O)N(c2ccc(N4CCCCC4=O)cc2)CC3)cc1`: the “activity change, negative = cytotoxicity” value was -13.5% (inactive).

For `CC(O)[C@H]1CC[C@H]2[C@@H]3CC[C@@H]4C[C@@H](O)CC[C@]4(C)[C@H]3CC[C@]12C` (stereo partly specified), the outcome is “inactive [at 114 µM]”.

Turning to `CC(C)C(=O)Oc1ccc(CO)cc1[C@H](CCN(C(C)C)C(C)C)c1ccccc1`, the “activity change, negative = cytotoxicity” value is 0.457% (inactive).

Consider `C[C@H]1COc2c(N3CCN(C)CC3)c(F)cc3c(=O)c(C(=O)O)cn1c23`, for which the “activity change, negative = cytotoxicity” value was 2.27% (inactive).

As for `COc1ccc(CCN(C)CCCC(C#N)(c2ccc(OC)c(OC)c2)C(C)C)cc1OC` (stereo unspecified), the result was inactive.

For the molecule `CN(C/C=C/c1ccccc1)Cc1cccc2ccccc12`, the “activity change, negative = cytotoxicity” value is -18.8% (inactive).

Consider `C[N+]1(CCCCC[N+]2(C)CCCC2)CCCC1`, for which the “activity change, negative = cytotoxicity” value is 2.77% (inactive).

For the molecule `O=C(O)c1nc(=O)[nH]c(=O)[nH]1`, the outcome is “inactive [at 0.573 µM]”.

Take `CCc1cc2c(cc1N1CCC(N3CCOCC3)CC1)C(C)(C)c1[nH]c3cc(C#N)ccc3c1C2=O`: the “activity change, negative = cytotoxicity” value was 2.8% [at 26.4 µM] (inactive).
